Reference: PubChem BioAssay (NCATS)
Records with an inconclusive call do not appear. Unmarked numbers belong to inactive results. Activity calls are given as the source filed them. Calls follow the shape of the dose curve; as a rule, active = well fitted inhibition curve with a large enough effect; inconclusive = small, poorly fitted or top-dose-only effect; inactive = no such curve, though single readings can be large or run the other way.

target: Cytochrome P450 3A4 (Homo sapiens) (UniProt P08684); experiment: qHTS Assay for Inhibitors and Substrates of Cytochrome P450 3A4 (AID 884); settings: recombinant CYP3A4, Luciferin-PPXE luminescence; series mostly up to 57.1 µM; activity change, negative = inhibition: at the top concentration; also: nearly all actives have a fitted effect of over 50% in size
Sequence (P08684 whole entry, looked up): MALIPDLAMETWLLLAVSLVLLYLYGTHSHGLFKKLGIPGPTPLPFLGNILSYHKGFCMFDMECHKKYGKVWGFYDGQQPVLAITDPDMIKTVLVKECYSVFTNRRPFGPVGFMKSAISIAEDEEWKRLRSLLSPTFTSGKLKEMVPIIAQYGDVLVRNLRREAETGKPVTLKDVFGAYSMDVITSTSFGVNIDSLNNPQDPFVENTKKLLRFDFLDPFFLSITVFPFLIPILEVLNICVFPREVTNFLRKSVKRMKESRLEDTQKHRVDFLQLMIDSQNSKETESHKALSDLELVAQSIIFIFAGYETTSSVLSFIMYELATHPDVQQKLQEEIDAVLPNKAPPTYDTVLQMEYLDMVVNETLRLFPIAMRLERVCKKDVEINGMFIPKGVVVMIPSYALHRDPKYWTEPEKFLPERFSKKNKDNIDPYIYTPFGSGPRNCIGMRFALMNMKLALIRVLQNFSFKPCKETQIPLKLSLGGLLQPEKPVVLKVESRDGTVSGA
In short: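 Luminescent readout of luciferin produced by CYP3A4 (20 nM) dealkylation of Luciferin-PPXE, 25 uM (its KM). NADPH-driven reaction ran 60 min at RT after 10 min compound preincubation; data scaled to 57 uM ketoconazole as 100% inhibition.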
% is scaled to controls: 0 for no effect and ±100 for the full control effect; potency is read from the fitted curve at half-maximal effect.

SMILES	activity change, negative = inhibition	Potency
CC1=C(C(=O)OCc2ccccc2)C(C2CC2)NC(=O)N1CCCCCC(=O)O (stereo not given)	-19.6%	–
CC(=O)c1ccsc1B(O)O	-20.8%	–
Cn1c(=O)c(C(=O)COC(=O)c2cc(C(F)(F)F)nc3c(C(F)(F)F)cccc23)c(N)n(Cc2ccccc2)c1=O	-27.7%	–
CC(C)Cn1c(N)c(C(=O)COC(=O)c2cc(C3CC3)nc3ccccc23)c(=O)n(C)c1=O	-20.4%	–
Cc1ccc(B(O)O)cc1	-24.1%	–
Cn1c(N)c(C(=O)COC(=O)c2cc(C(F)(F)F)nc3c(C(F)(F)F)cccc23)c(=O)n(C)c1=O	-12.2%	–
COC(=O)[C@@H]1C[C@@]2(O)[C@@H](O)[C@@H](O)[C@@H](O)C[C@H]2N1C/C=C/c1ccccc1	-37.6%	–
COC(=O)c1cccc(C23CC4(C2)[C@H](CN(Cc2ccc(-c5ccccc5)cc2)[C@@H]4c2ccccc2)C3c2ccc(Cl)nc2)c1 (stereo not given in full)	-26.5%	–
COC(=O)[C@@H]1C[C@@]2(O)[C@@H](O)[C@@H](O)[C@@H](O)C[C@H]2N1Cc1ccc(N2CCOCC2)cc1	-13.7%	–
COC(=O)[C@@H]1C[C@H]2CC[C@H](O)C[C@H]2N1Cc1ccccc1OS(=O)(=O)c1ccc(C)cc1	–	2 µM (active)
COCCNC(=O)C1(CC(C)C)C=CCN1C(C)=O (stereo not given)	-18.5%	–
COC(=O)[C@@H]1C[C@@]2(O)[C@@H](O)[C@@H](O)[C@@H](O)C[C@H]2N1Cc1ccc(C(F)(F)F)cc1	-34.5%	–
CCC1=C2CC[C@H]3C(=O)NC(=O)[C@H]3[C@H]2[C@@]2(C)C(=NCC(=O)OC)OC(=O)N2C1=O	-14.8%	–
COC(=O)[C@@H]1C[C@@]2(O)[C@H](O)[C@H](O)[C@H](O)C[C@H]2N1C/C=C/c1ccccc1	-16.6%	–
CCCCCCCCCCCCCCCC(=O)NCCc1ccc(O)c(O)c1	-24.9%	–
CC(Cc1ccccc1)C(=O)Nc1ccccc1 (stereo not given)	-53.7%	–
O=C(N[C@@H](Cc1ccccc1)C(=O)O)c1ccccc1	-10.1%	–
O=[N+]([O-])c1ccccc1S(=O)(=O)NCC1CCC(CNCC2CCc3ccccc3C2)CC1 (stereo not given)	-1.89%	–
C#CC(C)OC(=O)C(C)NC(=O)c1ccccc1 (stereo not given)	-13.5%	–
CN(C)/C=N/c1cc(=O)[nH]c(=O)n1CC1CC1	-3.92%	–

SMILES	activity change, negative = inhibition	Potency
COC(=O)c1ccc(C23CC4(C2)[C@H](CN(Cc2ccc(C(F)(F)F)cc2)[C@@H]4c2ccccc2)C3c2ccc(C(F)(F)F)cc2)cc1 (stereo not given in full)	-25%	–
Cn1c(N)c(C(=O)COC(=O)c2cc(C(F)(F)F)nc3ccccc23)c(=O)n(C)c1=O	9.74%	–
OB(O)c1ccc(Br)cc1	-29.4%	–
C=CCN1CCc2c(cc(O)c(O)c2Cl)C(c2cccc(C)c2)C1 (stereo not given)	-23.2%	–
COC(=O)[C@@H]1C[C@@]2(O)[C@H](O)[C@H](O)[C@H](O)C[C@H]2N1Cc1ccc(C(C)(C)C)cc1	-27.1%	–
COc1cc(/C=C/C(=O)N2CCCCC2=O)cc(OC)c1OC	-22%	–
COC(=O)[C@@H]1C[C@@]2(O)[C@@H](O)[C@@H](O)[C@@H](O)C[C@H]2N1Cc1ccc(-c2ccccc2)cc1	-15.1%	–
OB(O)c1ccc(B(O)O)cc1	-24.2%	–
OB(O)c1csc2ccccc12	-20.3%	–
CN(C)c1nc(N)c(C(=O)Nc2cccnc2)nc1Cl	-45.9%	–
O=C(O)/C=C/c1cccc(B(O)O)c1	-21.7%	–
C[C@@]1(O)C(O)[C@@H](CO)O[C@H]1n1cnc2c(NC3CCCC3)nc(Cl)nc21 (stereo not given in full)	-29.2%	–
N#Cc1ccc(C23CC4(C2)[C@H](CN(Cc2ccc(C(F)(F)F)cc2)[C@@H]4c2ccccc2)C3c2ccc(C(F)(F)F)cc2)cc1 (stereo not given in full)	-26.7%	–
Cc1cc(C(=O)O)sc1C(N)C(=O)O (stereo not given)	-25.7%	–
COC(=O)CC1Oc2cc3oc4c5ccccc5oc(=O)c4c3cc2O1 (stereo not given)	-0.639%	–
O=C(O)c1cc(C2CC2)nc2ccccc12	-21.3%	–
O=C(O)c1ccc(NS(=O)(=O)c2ccsc2C(=O)O)c(O)c1	-12.7%	–
FC(F)(F)c1ccc(C2[C@H]3CN(CC4CCCCC4)[C@H](c4ccccc4)C34CC2(c2ccccc2)C4)cc1 (stereo not given in full)	-40.3%	–
OB(O)c1ccc(Cl)s1	-11.6%	–
FC(F)(F)c1ccc(CN2C[C@@H]3C(c4ccccc4)C4(c5cccnc5)CC3(C4)[C@H]2c2ccccc2)cc1 (stereo not given in full)	–	15.8 µM (active)
